Screens (PubChem)
Compounds with a hit are over-represented: about 0.9% of the library has one in this group of screens.
RXFP1 ag = agonists of human relaxin receptor RXFP1 | Q9HBX9 | HEK293T-RXFP1 cAMP TR-FRET, 30 min; response scale: percent of porcine relaxin response, buffer zero | Potency, µM (highest dose often 57.5 µM), for the others: top-dose activation, hits mostly activators | 0.3% of 370,000 active | AID 2676; active means well fitted activation curve with a large enough effect; inconclusive means small, poorly fitted or top-dose-only effect; further: potency means the concentration at half of the fitted maximal effect; on the % scale 0 is the no-effect control and ±100 the full control effect; nearly all actives have a fitted effect of over 60% in size
Target sequence (Q9HBX9 whole entry, looked up): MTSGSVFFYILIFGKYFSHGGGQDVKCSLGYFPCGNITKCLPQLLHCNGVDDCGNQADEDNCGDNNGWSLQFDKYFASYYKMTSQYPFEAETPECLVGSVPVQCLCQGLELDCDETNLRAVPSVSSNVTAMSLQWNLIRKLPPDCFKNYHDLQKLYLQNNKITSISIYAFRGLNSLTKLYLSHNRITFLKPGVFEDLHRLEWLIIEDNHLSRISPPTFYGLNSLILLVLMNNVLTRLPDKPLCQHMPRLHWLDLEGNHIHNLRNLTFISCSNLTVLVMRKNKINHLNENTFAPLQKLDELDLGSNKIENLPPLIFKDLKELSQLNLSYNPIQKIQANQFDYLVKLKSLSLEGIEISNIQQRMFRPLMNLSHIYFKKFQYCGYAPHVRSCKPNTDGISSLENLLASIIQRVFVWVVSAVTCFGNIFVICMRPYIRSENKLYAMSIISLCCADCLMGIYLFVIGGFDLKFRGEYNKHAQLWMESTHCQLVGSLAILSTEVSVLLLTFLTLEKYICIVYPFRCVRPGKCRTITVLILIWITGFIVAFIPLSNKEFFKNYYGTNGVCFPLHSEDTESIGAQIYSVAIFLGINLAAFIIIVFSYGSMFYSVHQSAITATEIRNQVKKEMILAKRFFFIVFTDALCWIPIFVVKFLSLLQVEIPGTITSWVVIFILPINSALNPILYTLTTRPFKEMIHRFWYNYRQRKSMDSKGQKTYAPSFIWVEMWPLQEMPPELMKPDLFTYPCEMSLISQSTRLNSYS
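Agonist response is measured as cAMP accumulation in an RXFP1-transfected HEK293T line under PDE4 inhibition. Values are scaled between buffer-only and 29 nM porcine relaxin, and EC50s come from standard Hill equation fits.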
gsp agonist = gsp mutant agonism; 0.13% of 340,000 active; Potency, µM (top dose mostly 76.9 µM), for the others: at the top dose activation (cAMP increase), hits mostly activators; gsp mutant cells, cAMP HTRF, 30 min; active means well fitted activation curve with a large enough effect; inconclusive means small, poorly fitted or top-dose-only effect, or another doubt; inactive means no such curve, though single readings can be large or run the other way; cell line not stated here;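 further: phosphodiesterase inhibitor Ro 20-1724 added with compounds to block cAMP breakdown; potency means the concentration at half of the fitted maximal effect; nearly all actives have a fitted effect of over 60% in size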
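Cells stably selected in G418 were plated at 2000/well, grown 16-24 hr, then given compounds in DMSO with the PDE inhibitor […] (300 uM solution added) for 30 min at 37C; cAMP was read by HTRF.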
RXFP1 antagonist = antagonists of human relaxin receptor RXFP1 | AID 1259400 | activity change, negative = inhibition, % at 57.5 µM | Q9HBX9 | HEK293-RXFP1, relaxin-stimulated cAMP HTRF, 30 min; active compounds read low | 0.59% of 350,000 active;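 active means activity change of -60% or lower, but not beyond a set lower limit; inconclusive means change between -60% and -40%, or beyond the set limit; inactive means change above -40%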; further: on the % scale 0 is the no-effect control and ±100 the full control effect
gsp antag = antagonizes gsp, the McCune-Albright syndrome mutation; 0.4% of 340,000 active; AID 624288; Potency, µM (top dose mostly 76.9 µM), inactives show at the highest dose activity change, negative = inhibition, actives largely listed as inhibitors; gsp-mutant cells, cAMP HTRF, 30 min; calls by dose curve; cell line not stated here;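 further: intracellular cAMP measured with PDE inhibitor Ro 20-1724 present during compound exposure; potency means the concentration at half of the fitted maximal effect; on the % scale 0 is the no-effect control and ±100 the full control effect; nearly all actives have a fitted effect of over 65% in size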
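Cells, 2000/well, grown 16–24 h in DMEM 10% FBS with 0.5 mg/ml G418, then compounds plus […] (300 uM addition stock), 30 min at 37C. cAMP read by HTRF (cAMP-d2 and anti-cAMP antibody-K in lysis buffer) after 30 min RT.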
Active calls of the source: *; ? = inconclusive; / = no result shown; + = active, no number; ! = a repeat was not active; [ ] = dose if it differs, or a comment.

SMILES	RXFP1 ag	gsp agonist	RXFP1 antagonist	gsp antag
Cc1ccc(-c2nnc(-n3nc(C)cc3C)c3ccccc23)cc1	-1%	2%	-2	35µM*
C[C@H](CO)N1C[C@H](C)[C@@H](CN(C)S(=O)(=O)c2cccc(F)c2)Oc2ncc(Br)cc2C1=O	/	32µM*	8	/
COc1ccc(C(=O)CN2CCN(c3ncccn3)CC2)cc1	3%	37%	-1	50µM*
CCOC(=O)NC(=O)/C(C#N)=N/Nc1ccc(F)cc1	0%	20%	5	25µM*
CCC(C)NC(=O)CSc1c2c(nc3ccccc13)CCCC2 (centres undefined)	9%	13µM*	-7	3%
COc1ccc(OC)c(NC(=O)c2ccccc2SC)c1	1%	-6%	5	6%
COc1cc(NC(=O)c2ccccc2)c(OC)cc1Cl	0%	12%	-13	-31%
CC(=O)Nc1c(C(=O)Nc2cccc(C)c2)nnn1-c1ccc(C)cc1	3%	/	/	/
COc1ccc(-c2nc3sc(CCNC(=O)c4cc(OC)c(OC)c(OC)c4)c(C)n3n2)cc1	1%	/	/	/
Cc1cc(C)n(-c2nnc(Cl)c3ccccc23)n1	-2%	-44%	1	-17%
Oc1cccc(-c2c3nc(c(-c4cccc(O)c4)c4ccc([nH]4)c(-c4cccc(O)c4)c4nc(c(-c5cccc(O)c5)c5ccc2[nH]5)CC4)C=C3)c1	/	/	-100*	/
COc1ccccc1NC(=O)c1ccccc1NC(=O)c1ccccc1	1%	/	-13	/
Cc1cccc(N2CCN(C(=O)CCCSc3nc4ccccc4[nH]3)CC2)c1C	2%	-3%	-29	45µM*
CCCCNc1c(-c2cccc(-c3cc(C(C)=O)cs3)c2)nc2ccc(C)cn12	0%	/	/	35µM*
CCc1ccc(S(=O)(=O)c2c(C(=O)c3ccc(C)c(C)c3)cnc3ccccc23)cc1	0%	/	6	/
O=C(N/N=C/c1cn(Cc2ccccc2)c2ccccc12)c1cc(O)cc(O)c1	5%	-7%	17	19%
COc1ccccc1NC(=O)CN1C(=O)c2cccc3cccc1c23	3%	/	7	/
O=C(COc1cccc(C(F)(F)F)c1)NCC(c1ccco1)N1CCCCC1 (centres undefined)	1%	-4%[15.4 µM]	-61*	5%
COc1ccc(-c2onc(C)c2C)cc1S(=O)(=O)NC1CCC(C)CC1 (centres undefined)	6%	/	-9	/
CN1Cc2cc(C(=O)N3CCC(C4CCNCC4)CC3)ccc2N[C@@H](CC(=O)O)C1=O	/	/	-13	/
O=C(Nc1ccc(Br)cc1)Nc1nc2c(s1)CCCCCC2	0%	/	-5	/
Cc1ccc(CNC(=O)CCCN2C(=O)c3cccnc3Oc3ccc(Cl)cc32)cc1	0%	/	-2	/
CC(C)c1nc(N2CCN(C(=O)c3ccco3)CC2)c(C#N)c2c1COC(C)(C)C2	3%	-10%	-61*	-11%
O=C(NCCc1csc(-c2cccc(F)c2)n1)c1ccc(Br)o1	-2%	/	-78*	/
CN(C)S(=O)(=O)c1ccc(N2CCCC2)c(C(=O)OCC(=O)N2CCN(c3ccccc3)CC2)c1	-1%	5%	-13	5%
SMILES	RXFP1 ag	gsp agonist	RXFP1 antagonist	gsp antag
CC(C)C(Cl)=NOC(=O)Nc1ccc(S(N)(=O)=O)cc1	/	12%	-73*	11%
COc1cc(OC)cc(-c2n[nH]c(=S)n2-c2ccc3c(c2)OCO3)c1	10%	7.1µM*	-16	-15%
CCC1CN(C(=O)N2CCC(C(=O)NCCCc3ccccc3)CC2)c2ccccc2O1 (centres undefined)	2%	/	-13	/
CCOc1ccc(-c2cc(NC(=O)Nc3cccc(C(C)=O)c3)c(C(=O)OC)s2)cc1	1%	/	-4	/
CCOc1cc2c(cc1OCC)C(CC(=O)O)N(C(=O)Nc1ccccc1C(F)(F)F)CC2 (centres undefined)	2%	/	10	/
CCN(CC)S(=O)(=O)c1cccc(NC(=O)c2cc3ccccc3o2)c1	4%	1%	4	?
O=C(O)Cn1c(=O)n(Cc2ccc(Br)cc2F)c(=O)c2ccc(Cl)cc21	/	/	-24	/
COc1ccc(CC(=O)Nc2ccc3nc(Nc4cccc(Cl)c4)cc(C)c3c2)cc1	5%	/	/	/
COc1cc2cc(CCOC(=O)c3ccc(F)cc3)oc(=O)c2cc1OC	2%	/	/	50µM*
O=C(COc1ccc2c(c1)oc(=O)c1ccccc12)NCCCN1CCOCC1	2%	31%	-3	+
CCOC(=O)c1c(C)n(-c2ccccc2)c2ccc(OC(=O)c3ccccc3NC(=O)C(C)C)cc12	-1%	/	-32	/
CCOc1ccc(-n2cc(-c3ccccc3)c3c(=O)[nH]cnc32)cc1	0%	19%	-97*	?
CCOC(=O)c1ccc(NC(=O)Cn2nc(SC)c(S(=O)(=O)c3ccc(Cl)cc3)c2N)cc1	-1%	/	/	/
COc1ccc(OC)c(NC(=O)c2cc3oc4ccccc4c3cc2O)c1	29%	32µM*	-10	?
O=S(=O)(Nc1ccc(Br)cc1)c1ccc2nc(-c3ccccc3)[nH]c2c1	0%	/	/	/
CCN(CC)CC(=O)Oc1ccc(NC(C)=O)cc1	/	/	10	/
O=C(Nc1nc(-c2ccc(F)cc2)cs1)c1cccc(N2C(=O)CCC2=O)c1	5%	-34%	-22	?
CCc1nonc1NC(=O)c1oc2ccc(Br)cc2c1C	25µM*!	-22%	-14	10%
COc1ccc(CCNC(=O)c2ccc(-c3ccc([N+](=O)[O-])cc3)o2)cc1OC	3%	0%	4	32µM*
COc1ccc(C(=O)Nc2ccccc2C(=O)O)cc1NC(=O)C(c1ccccc1)c1ccccc1	0%	-2%	-24	40µM*
Cc1ccc(-c2cc(-c3ccc4c(c3)NC(=O)CO4)nc3c2COc2ccc(C)cc2-3)cc1	9%	/	/	/
Cc1ccc2[nH]c(C)cc(=S)c2c1	20µM*	26%[15.4 µM]	16	/
O=Nc1c(-c2c(O)[nH]c3cc(Br)ccc23)[nH]c2ccccc12	0%	/	/	20µM*
Cc1cccc(N2CCN(C(=O)c3ccc(CS(=O)c4cccc(Cl)c4)o3)CC2)c1C (centres undefined)	-1%	/	-32	/
CCN(CC)CCNC(=O)CSc1nc2nc(C)c(Cc3ccccc3)c(C)n2n1	5%	/	-12	/
CCOc1ccc(/C=C(\C#N)c2nc(-c3cc4ccccc4oc3=O)cs2)c(OCC)c1	1%	/	1	/
CC[n+]1c(/C=C/c2ccc(OC)c(OC)c2)ccc2ccccc21	-1%	-32%	-1	-5%
C=Cc1ccc(CSc2nnc(C)n3c2cc2occc23)cc1	6%	/	-1	/
Clc1cccc(CN2CCc3c([nH]c4ccccc34)C2)c1	2%	-315%	-64*	3%
COc1ccc2[nH]c3c(=O)n(CCCCC(=O)N4CCC(C(N)=O)CC4)c(=S)[nH]c3c2c1	2%	-3%	-95*	-4%
